Source: ChEMBL document CHEMBL4513216, “Probing the Open Global Health Chemical Diversity Library for Multistage-Active Starting Points for Next-Generation Antimalarials” (ACS Infect Dis, 2020)
The campaign covered roughly 69,000 compounds. About 8,600 (12%) showed an effect of 50% or more. This is one part of a sample in which strong results are shown more often than they occur.

The compounds below were run on Plasmodium berghei (assay: Screen against P. berghei liver stage (PbLuc), transformed with Luciferase, at 10uM). Conditions: tested at 10 uM.
Type: functional, HepG2

Row | Structure (SMILES) | INHIBITION [%]
1 | Cc1ccc(C(NC(=O)CN2CCc3cncnc3C2)C2CC2)cc1 (centres undefined) | 34.2
2 | CC(C)C[C@H](N)C(=O)N1CC2(CCNCC2)c2cc(Cl)ccc21 | -28.2
3 | Cc1noc(C)c1-c1nc(C2CCCNC2)ccc1CO (centres undefined) | -15.3
4 | CCc1nc(C2CCCN(C(=O)C(C)(C)NS(C)(=O)=O)C2)no1 (centres undefined) | 3.73
5 | CN(Cc1ccc(O)cc1)C(=O)NC1CCCN(c2ncccn2)C1 (centres undefined) | 18.9665
6 | CCC(C)C(=O)NS(=O)(=O)c1ccc(C#N)cc1C(F)(F)F (centres undefined) | 9.54
7 | CCCN(CCn1c(=O)oc2ccccc21)CC1CC1 | 56.3
8 | CN(Cc1nc(N)c2ccccc2n1)CC1CCCN1c1cccnn1 (centres undefined) | 11.8
9 | COCC(NC(=O)c1cc[nH]n1)c1cccc(C(F)(F)F)c1 (centres undefined) | 42.6
10 | COCCNC(=O)[C@H]1C[C@@H]2CCN(c3nncs3)C[C@H]2O1 | 18.5
11 | Cc1ccc(C(C(=O)NCc2cc(C)[nH]n2)N(C)C)cc1 (centres undefined) | 31.4
12 | CC(C)N(C)C(=O)c1ccc(CNc2ncc(C#N)cc2Cl)cc1 | 44.5
13 | CCN1CCN(C(=O)NCc2ccccc2Cn2cncn2)CC1 | 32.7
14 | CC(=O)c1ccc(OCC(=O)NS(=O)(=O)c2ccc(Cl)s2)cc1 | 36.8
15 | CC(=O)N1CCN(CCNS(=O)(=O)c2cc(F)ccc2C)CC1 | 17.1
16 | O=C(NC1CCCN(Cc2c(F)cccc2F)C1)c1cc[nH]n1 (centres undefined) | 32.2
17 | O=C(Nc1ccc(Cl)cc1C(=O)NCCN1CCOCC1)c1ccco1 | 32.3
18 | COCC(=O)NCc1cc(=O)n2c(n1)CN(Cc1cccs1)CCC2 | 25.8
19 | CCn1ncc2c1CN(C(=O)Cc1cccs1)CC2COC (centres undefined) | -27.9
20 | CCN(Cc1ccncc1)c1cc(C2CCN2C(C)=O)nc(C)n1 (centres undefined) | 19.775
21 | O=C(C1CCC1)N1CCC(c2ncc3c(n2)CCNC3)CC1 | -12.9
22 | CN(Cc1noc(C(C)(C)C)n1)CC1CCN(CCO)CC1 | 37.5

Row | Structure (SMILES) | INHIBITION [%]
23 | O=C(c1ccncc1)N1CCC(c2nc(O)cc(-c3ccncc3)n2)C1 (centres undefined) | 48.3
24 | COCC(=O)N1CCC2(CC1)CC(N1CCN(C)CC1)CO2 (centres undefined) | 39.3
25 | COc1c(CNCc2ccc(Cn3ccnc3)cc2)c(C)nn1C | 16.8
26 | O=C(NCc1cccnc1)NCC(O)c1ccccc1C(F)(F)F (centres undefined) | 16.8
27 | COC(=O)CC1CN(Cc2ccn(-c3ccc(F)cc3)n2)CCO1 (centres undefined) | 52.2
28 | COC(=O)CCNC(=O)c1cccc(C(=O)N(C)c2ccccc2)c1 | 43.4
29 | Cc1cccc(C)c1OCC(O)CNCc1c(C)nn(C)c1N(C)C (centres undefined) | 19.4
30 | Cc1cc(C2CCCN2C(=O)NCc2cccc(F)c2)on1 (centres undefined) | 23.2
31 | Cc1cnc(N2CCC3(CCN(Cc4csc(C)n4)C3=O)C2)nc1 (centres undefined) | 34
32 | O=C(NCCc1ccccc1)C1CCCN(c2ccc3nncn3n2)C1 (centres undefined) | -23.5
33 | CN(Cc1ccncc1)C1COC2(CCN(Cc3nccn3C)CC2)C1 (centres undefined) | 73
34 | CCN(CC)C(CNC(=O)c1c(C)noc1C(C)C)c1ccsc1 (centres undefined) | 33.7
35 | Cc1ccc(CN2CCn3c(C(=O)N(C)C)cnc3C2)s1 | 42.1
36 | CC(=O)N(C)CCc1nc(-c2cc(C(N)=O)co2)cs1 | -91.4
37 | CC(=O)N1CCN(CCNS(=O)(=O)c2ccc(F)c(F)c2)CC1 | -35.1
38 | CCCN1CCC(Cc2noc(-c3ncccc3C)n2)CC1 | 12.9
39 | CC(Nc1nc(-c2ccccc2)nc2c1CCNCC2)c1cccnc1 (centres undefined) | 31.4
40 | Cn1cnc2cc(CCC(=O)Nc3n[nH]c(C4CCCO4)n3)ccc21 (centres undefined) | 8.99
41 | Cn1ccc(C(=O)N2CCC(Cc3ccc4ncccc4c3)CC2)n1 | 28.1
42 | CC(C)c1nc(COc2cccc3c2NC(=O)CO3)cs1 | 79.1
43 | CCOC1CCCN(C(=O)c2ccccc2NCc2cccnc2)C1 (centres undefined) | 16.8
44 | COCc1cc(NCCCSc2nnc(C)s2)ncn1 | 58.8

Row | Structure (SMILES) | INHIBITION [%]
45 | Cc1cc(CN(C)C(=O)NC2CCN(Cc3ccccn3)CC2)no1 | -26.6
46 | Cc1nn(CCO)cc1CN1CCC(N2CCC(O)CC2)CC1 | 50.5
47 | O=C([C@@H]1C[C@@H]2CCN(Cc3ccc4c(c3)OCO4)C[C@@H]2O1)N1CCCC1 | 33.4
48 | CC(=O)c1cccc(NC(=O)NCCCc2nc(C(C)C)no2)c1 | -34.8
49 | CN1N=C(C(=O)NCCc2csc(-c3ccccc3)n2)CCC1=O | 4.95
50 | CC(C)(C)c1cn2c(n1)C(CNCc1ccccn1)CCC2 (centres undefined) | 56.5
51 | Cc1nc(C2CCCN(C(=O)c3cnn(C4CCCCC4)c3)C2)no1 (centres undefined) | -25.9
52 | CCOc1ccc(NC(=O)N2CCNC(=O)C2)c(C(F)(F)F)c1 | 40.2
53 | COc1ccc(OC)c(C2CCN(C(=O)C3CCC(O)CC3)C2)c1 (centres undefined) | 25.5
54 | CC(CN1CCOCC1)NC(=O)NCc1ccc(Cl)s1 (centres undefined) | -34.7
55 | O=C(CCc1ccsc1)NC1CCN(c2cccc(F)c2)CC1 | 59.3
56 | Cc1cc(N(C)CCCn2cccn2)nc(N)n1 | 75.2
57 | O=C(c1ccno1)N1CCOC[C@H](Oc2ccc(C(F)(F)F)cc2)C1 | 50.2
58 | Cc1ccc2c(n1)N(CCn1cccn1)CCN(C(=O)NC1CC1)C2 | 37.8
59 | CCc1cc(C(=O)N2CCCC(c3cc(=O)nc4n3CCC4)C2)no1 (centres undefined) | -35.5
60 | COCCC(=O)N1CCC2(CCN(Cc3ccc(C)cc3)CC2)C1 | 4.27
61 | COCCO[C@H]1CCN(C(=O)c2cccnc2)[C@H]1Cc1cnn(C)c1 | 1.9
62 | CCN1CCO[C@@H]2CN(C(=O)c3ccc4[nH]ccc4c3)CC[C@@H]2C1 | 52.1
63 | Cc1cccc(CN2CCC3(CCCN(C(=O)c4ccsc4)C3)C2=O)n1 (centres undefined) | 12.6
64 | CN1CC(C(=O)NCCc2ccc3c(c2)OCCO3)CC1=O (centres undefined) | 27.7
65 | CCC(=O)N1Cc2nccn2CC(CN(C)Cc2cccnc2)C1 (centres undefined) | 39.2
66 | CC(=O)NCC(=O)N1CCc2[nH]c(-c3ccccc3)nc2C1 | 43

Row | Structure (SMILES) | INHIBITION [%]
67 | Cc1cc(C(=O)N2CCC3(CC2)c2nc[nH]c2CCN3CC(C)C)no1 | 20.4
68 | CN1CCC(N(CCc2ccccc2)C(=O)c2cc[nH]c2)CC1 | 32.8
69 | c1cc(CNCC2Cn3nncc3CO2)co1 (centres undefined) | -21.7
70 | CCC(C)NC(=O)CS(=O)(=O)Cc1nc(-c2cccs2)no1 (centres undefined) | 46.4
71 | CCN(CC)S(=O)(=O)N1CCCC1c1cccc(Nc2ncc(C)s2)n1 (centres undefined) | 76.1
72 | CCc1nccn1-c1nccnc1C1CCN(C(=O)COC)CC1 | 67.7
73 | NC(=O)c1ccc(CN2CCCC(O)C2)cc1 (centres undefined) | -6.32
74 | CCC(C)(C)NC(=O)c1nnn(-c2cccc3c2CCN(C)C3)c1C | 36.3
75 | COC1CCCOC12CCN(C(=O)c1ccc3[nH]nnc3c1)CC2 (centres undefined) | -29.9
76 | Cc1nn(C)cc1Cn1c(=O)ccc2ccccc21 | 33
77 | CN1CCN(C(=O)c2cccn2C)c2ccccc2C1 | -39.2
78 | CCCn1ncc(CN(Cc2ccsc2)Cc2ccco2)c1C | 13
79 | NC(=O)C1CCCN(C(=O)c2cccc(OCc3cscn3)c2)C1 (centres undefined) | 24.05
80 | CS(=O)(=O)N[C@@H]1CCN(Cc2cccs2)[C@H]1Cc1cccnc1 | -21.4
81 | CCc1nc2n(n1)CC(NCc1nc3ccccc3nc1C)CC2 (centres undefined) | 53.3
82 | Cc1cc(-c2cnc(NCc3ccncc3)nc2C(C)C)on1 | 94.1
83 | c1ccc(CCc2n[nH]c(C3CCOC3)n2)cc1 (centres undefined) | 21.5
84 | N#Cc1ccc(S(=O)(=O)NC(=O)c2csc(-c3ccco3)n2)cc1 | 54.3
85 | CNc1nc(N2CCN(CC=C(C)C)C(CCO)C2)nc2c1CCC2 (centres undefined) | 68.6
86 | O=C(O)c1ccccc1-c1ccc(CN2CCC(CO)CC2)cn1 | 9.98
87 | CNC(=O)CN1CCN(C(=O)c2ccn(C)c(=O)c2)CC1 | -7.31
88 | CC(C)c1ncncc1C(=O)N1CCCN(Cc2ccccc2)CC1 | 14.1

Row | Structure (SMILES) | INHIBITION [%]
89 | CCCn1c(N2CCCC2)nc2c(C)nn(C)c2c1=O | 44.05
90 | CN(CCN1CCCC1=O)S(=O)(=O)CC1CCCC1 | 88
91 | O=C1CCCCCN1Cc1ncnn1Cc1c(F)cccc1Cl | 5.46
92 | COc1ccccc1-c1cccc(C2CCCN(C3CCOCC3)C2)n1 (centres undefined) | 36.95
93 | Cc1nnc(NC(=O)CN2CCCC(c3ccn[nH]3)C2)s1 (centres undefined) | 47.1
94 | COCCN1CCCC2(CCN(c3ccsc3)C2=O)C1 (centres undefined) | 39.2
95 | C=c1ncsc1=C1NC(c2cccc(CN3CCOCC3)c2)=NO1 | 12.6
96 | COc1ccc(-n2cc3[nH]c(=O)n(Cc4cccc(F)c4)n3c2=O)cc1 | -67
97 | CCNC(=O)N1CCc2ccc(NC(=O)NCc3ccsc3)cc21 | 47
98 | CC(=O)N1CCCC(Cc2cncc(Br)c2)CC1 (centres undefined) | 54.6
99 | O=C(Nc1cccc2c1CCCC2)c1cccc(CN2CC[C@H](O)C2)c1 | 37.6
100 | CN(C)CC1(O)CCN(Cc2cnc3c(-c4ccccc4)cnn3c2)C1 (centres undefined) | 20.2
101 | CCc1cc2c(N3CCCC(c4ccn[nH]4)C3)ncnc2s1 (centres undefined) | -1.76
102 | Cc1ccc(O)c(CNc2cccc(CN3CCN(C)CC3)c2)n1 | 13.9
103 | CCCc1nc(C)cc(N2CCNC(C(=O)NC3CC3)C2)n1 (centres undefined) | 47.1
104 | c1cncc(OCc2noc3c2CN(Cc2ccsc2)CC3)c1 | 56.1
105 | COc1ncccc1CNC(=O)c1cc(C)on1 | -41.1
106 | O=C(NC1CCN(c2cccc(OC(F)(F)F)c2)C1=O)C1CC1 (centres undefined) | 61.1
107 | CCn1cc(CN(C)S(=O)(=O)N2CCCC2c2ccco2)cn1 (centres undefined) | 32
108 | Cc1nc(CN2CCCC(CCc3cccc(C(F)(F)F)c3)C2)co1 (centres undefined) | 62.4
109 | COc1cccc2ccc(CN3CCN(c4ccncc4)CC3)nc12 | 25.3
